Laboratory results from PubChem BioAssay.
“And” between values parts separate entries of the source, which are not always exact repeats. Equal entries are not always repeated. Results filed as inconclusive are left out. The source made the active and inactive calls.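 How the source made its calls, unless noted: active means normalized viability below 100% at a tested concentration; inactive means the rest.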

Assays:
[1] = viability loss in pontine glioma line – cell-based, SU-DIPG-XXV, MIPE5.0, CellTiter-Glo, qHTS, dose response (AID 1347065; cut-off not given, nearly all actives have AC50 up to about 26 µM;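 further: cells exposed to compound for 48 hours before ATP readout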); details: CellTiter-Glo ATP luminescence
[2] = growth inhibition of DIPG cells – cell-based, MIPE4.0 library, CellTiter-Glo luminescence, qHTS (AID 1347066; cut-off not given, nearly all actives have AC50 up to about 30 µM;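 further: cells exposed to compound for 48 hours before readout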); details: SU-DIPG-VI viability, CellTiter-Glo ATP luminescence
[3] = chitosan synthesis blockers in C. neoformans – flow cytometry, Cibacron Brilliant Red staining (AID 1347148; call rule not given here;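 further: compound exposure lasted three days at 37 degrees C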); details: Cryptococcus neoformans chitosan, stronger effect = lower value; at 10 µM unless noted
[4] = compounds altering HSF1 focus formation in cells – imaging, Selleck Cancer Library (AID 1347162; in the data active means plate-normalised HSF1 focus index below about 0.46); details: human cells, HSF1 nuclear foci imaging, at 10 µM; SSMD: measured here: HSF1 foci SSMD mean; cell count: measured here: cell number; plate-normalised HSF1 focus index: stronger effect = lower value
[5] = blockers of cellular phospholipid synthesis – cell-based, LOPAC library, screen 4, primary screen (AID 1347384; call rule not given here); details: animal cells, phospholipid biosynthesis inhibition screen; at 10 µM
[6] = MELAS cybrid and Rieske KO viability enhancers – cell-based, MELAS cybrids, Rieske KO mouse fibroblasts, CellTiter-Glo, primary screen (AID 1508586;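 active means mean z-score across replicates of 1.96 or higher in either the MELAS or the Rieske mutant cell line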;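 further: z relative to plate mean and SD of compound and empty wells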); details: low glucose
[7] = drug combination growth inhibition, ovarian cancer – cell-based, oncology-focused library, rucaparib conditional, profiling panel (AID 1508598); details: patient-derived ovarian cancer cells, CellTiter-Glo viability, 144 h, stronger effect = lower value
[8] = galactose survival enhancers in mitochondrial complex I cybrids – cell-based, galactose medium, ATP luminescence, primary screen (AID 1645843;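 active means z-score of at least 1.8 in each of two replicates, scored against plate mean and spread of sample wells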;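 further: positive z means more ATP and so rescue of galactose-driven cybrid death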); details: complex I mutant cybrid cells, 72 h, stronger effect = higher value
[9] = growth inhibition of DIPG cells – cell-based, MIPE5.0 library, qHTS (AID 1347068; cut-off not given, nearly all actives have IC50 up to about 30 µM); details: SU-DIPG-XXV viability
[10] = viability loss with induced miR-34 in A549 – imaging, A549 dox-inducible miR-34, nuclei and caspase counts, primary screen (AID 1347080;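 active means compounds whose cell count with miR-34 switched on is under 0.7 times the count with it off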); details: A549 miR-34 inducible, Hoechst nuclei count, 48 h
[11] = target: NAD(+) hydrolase SARM1 (Homo sapiens) (UniProt Q6SZW1); test: blocking NAD cleavage by SARM1 SAM-TIR – cell lysate, NAD-Glo luminescence (AID 1508614;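 active means compound whose remaining NAD level is above about 45 nM, limit read from the data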); details: SAM-TIR HEK293T lysate NADase, at 1 µM, stronger effect = higher value
NAD(+) hydrolase SARM1 (Homo sapiens), sequence (Q6SZW1 whole entry, looked up, the tested form may be a part): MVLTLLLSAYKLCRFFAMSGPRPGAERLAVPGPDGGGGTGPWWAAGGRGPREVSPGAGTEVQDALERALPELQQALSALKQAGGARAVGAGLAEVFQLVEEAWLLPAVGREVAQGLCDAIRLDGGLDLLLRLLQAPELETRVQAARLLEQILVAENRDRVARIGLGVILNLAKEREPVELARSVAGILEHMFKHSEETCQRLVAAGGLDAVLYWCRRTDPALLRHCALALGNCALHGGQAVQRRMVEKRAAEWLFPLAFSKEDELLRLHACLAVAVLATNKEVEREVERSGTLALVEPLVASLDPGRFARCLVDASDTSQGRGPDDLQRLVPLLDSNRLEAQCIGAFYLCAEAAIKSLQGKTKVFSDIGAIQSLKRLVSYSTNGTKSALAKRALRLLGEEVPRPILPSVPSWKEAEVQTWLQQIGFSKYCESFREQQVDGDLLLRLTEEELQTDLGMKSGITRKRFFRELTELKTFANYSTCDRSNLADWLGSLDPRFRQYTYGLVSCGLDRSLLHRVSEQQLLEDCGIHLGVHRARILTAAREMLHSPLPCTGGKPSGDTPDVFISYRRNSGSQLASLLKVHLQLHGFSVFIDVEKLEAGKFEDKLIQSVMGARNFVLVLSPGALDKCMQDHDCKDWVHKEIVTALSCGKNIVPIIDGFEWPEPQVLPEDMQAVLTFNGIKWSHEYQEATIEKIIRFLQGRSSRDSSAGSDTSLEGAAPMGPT

[12] = target: Mitogen-activated protein kinase 7 (Homo sapiens) (UniProt Q13164); test: Gal4-ERK5 driven luciferase induction – cell-based, HTS, primary screen (AID 1508626;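 active means luciferase signal above three times the same-plate solvent-only control wells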;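 further: luciferase driven by Gal4-ERK5 fusion binding five Gal4 sites before minimal TATA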); details: HeLa Gal4-ERK5 transactivation, 18 h, at 5 µM, stronger effect = higher value
Mitogen-activated protein kinase 7 (Homo sapiens), sequence (Q13164 whole entry, looked up, the tested form may be a part): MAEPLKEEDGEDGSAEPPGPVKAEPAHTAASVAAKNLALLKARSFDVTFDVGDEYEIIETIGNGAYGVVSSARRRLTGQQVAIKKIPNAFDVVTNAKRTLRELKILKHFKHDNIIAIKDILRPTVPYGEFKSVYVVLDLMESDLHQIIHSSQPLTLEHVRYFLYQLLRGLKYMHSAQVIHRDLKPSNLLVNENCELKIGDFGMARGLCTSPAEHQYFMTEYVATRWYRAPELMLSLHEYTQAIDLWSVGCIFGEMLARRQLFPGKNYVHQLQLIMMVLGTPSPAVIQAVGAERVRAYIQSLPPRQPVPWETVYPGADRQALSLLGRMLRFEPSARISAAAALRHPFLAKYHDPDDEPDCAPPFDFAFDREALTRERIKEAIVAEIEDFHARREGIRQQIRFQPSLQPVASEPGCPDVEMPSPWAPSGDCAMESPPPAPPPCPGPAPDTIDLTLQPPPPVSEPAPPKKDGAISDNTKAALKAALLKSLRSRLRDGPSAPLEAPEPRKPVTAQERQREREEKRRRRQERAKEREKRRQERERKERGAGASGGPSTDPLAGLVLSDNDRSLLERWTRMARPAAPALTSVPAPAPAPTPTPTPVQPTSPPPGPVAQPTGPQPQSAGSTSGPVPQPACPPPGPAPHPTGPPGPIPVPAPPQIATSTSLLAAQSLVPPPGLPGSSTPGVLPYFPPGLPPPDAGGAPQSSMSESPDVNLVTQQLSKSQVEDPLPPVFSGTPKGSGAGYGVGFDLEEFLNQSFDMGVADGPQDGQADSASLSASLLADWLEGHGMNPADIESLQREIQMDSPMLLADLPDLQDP

[13] = MELAS cybrid survival, CellTiter-Glo 48 h, stronger effect = higher value
[14] = Rieske KO mouse fibroblast survival, CellTiter-Glo 72 h
[15] = stronger effect = lower value, cell number ratio, induced over uninduced
[16] = measured here: relative caspase fold change +Dox/-Dox
[17] = measured here: total cells with miR-34 induction, stronger effect = lower value
[18] = measured here: total cells without miR-34 induction

COC(=O)Nc1nc2ccc(C(=O)c3cccs3)cc2[nH]1
inactive: fold fluorescence [3] 18.7 [at 165.9 µM] | plate-normalised HSF1 focus index [4] 1.2 | outcome [5] | z-score [6, 13] -0.757 and 1.39 and -3.68 | viability ([7]; at 0.000305 µM, OCI-C5x cells, with rucaparib 10 µM, 100% = cells with rucaparib alone) 120% | viability ([7]; at 0.000305 µM, OCI-C5x cells, without rucaparib) 106% | viability ([7]; at 0.00122 µM, OCI-C5x cells, with rucaparib 10 µM, 100% = cells with rucaparib alone) 116% | viability ([7]; at 0.00122 µM, OCI-C5x cells, without rucaparib) 108% | viability ([7]; at 0.00488 µM, OCI-C5x cells, with rucaparib 10 µM, 100% = cells with rucaparib alone) 112% | viability ([7]; at 0.00488 µM, OCI-C5x cells, without rucaparib) 108% | z-score [8] -0.685 and -1.18 and -0.46
0.709 and -0.844 and -0.416: z-score [6, 14]
3.16: SSMD [4]
active: AC50 [1] 0.118 µM | AC50 [2] 3.72 µM | viability ([7]; at 0.000305 µM, OCI-P5x cells, with rucaparib 20 µM, 100% = cells with rucaparib alone) 89% | viability ([7]; at 0.000305 µM, OCI-P5x cells, without rucaparib) 84.1% | viability ([7]; at 0.00122 µM, OCI-P5x cells, with rucaparib 20 µM, 100% = cells with rucaparib alone) 88% | viability ([7]; at 0.00122 µM, OCI-P5x cells, without rucaparib) 90.4% | viability ([7]; at 0.00488 µM, OCI-P5x cells, with rucaparib 20 µM, 100% = cells with rucaparib alone) 87.3% | viability ([7]; at 0.00488 µM, OCI-P5x cells, without rucaparib) 58% | viability ([7]; at 0.0195 µM, OCI-C5x cells, with rucaparib 10 µM, 100% = cells with rucaparib alone) 96.1% | viability ([7]; at 0.0195 µM, OCI-C5x cells, without rucaparib) 74% | viability ([7]; at 0.0195 µM, OCI-P5x cells, with rucaparib 20 µM, 100% = cells with rucaparib alone) 68.5% | viability ([7]; at 0.0195 µM, OCI-P5x cells, without rucaparib) 32.7% | viability ([7]; at 0.0781 µM, OCI-C5x cells, with rucaparib 10 µM, 100% = cells with rucaparib alone) 71.2% | viability ([7]; at 0.0781 µM, OCI-C5x cells, without rucaparib) 69.2% | viability ([7]; at 0.0781 µM, OCI-P5x cells, with rucaparib 20 µM, 100% = cells with rucaparib alone) 62.5% | viability ([7]; at 0.0781 µM, OCI-P5x cells, without rucaparib) 35.1% | viability ([7]; at 0.313 µM, OCI-C5x cells, with rucaparib 10 µM, 100% = cells with rucaparib alone) 89% | viability ([7]; at 0.313 µM, OCI-C5x cells, without rucaparib) 97.5% | viability ([7]; at 0.313 µM, OCI-P5x cells, with rucaparib 20 µM, 100% = cells with rucaparib alone) 77.5% | viability ([7]; at 0.313 µM, OCI-P5x cells, without rucaparib) 52.1% | viability ([7]; at 1.25 µM, OCI-C5x cells, with rucaparib 10 µM, 100% = cells with rucaparib alone) 56.8% | viability ([7]; at 1.25 µM, OCI-C5x cells, without rucaparib) 60.1% | viability ([7]; at 1.25 µM, OCI-P5x cells, with rucaparib 20 µM, 100% = cells with rucaparib alone) 67.3% | viability ([7]; at 1.25 µM, OCI-P5x cells, without rucaparib) 48% | viability ([7]; at 5 µM, OCI-C5x cells, with rucaparib 10 µM, 100% = cells with rucaparib alone) 55.3% | viability ([7]; at 5 µM, OCI-C5x cells, without rucaparib) 38.7% | viability ([7]; at 5 µM, OCI-P5x cells, with rucaparib 20 µM, 100% = cells with rucaparib alone) 52.5% | viability ([7]; at 5 µM, OCI-P5x cells, without rucaparib) 14.7%
6830: cell count [4]

COC1=C(OC)C(=O)C(CCCCCCCCCCO)=C(C)C1=O
10200 and 9080 and 10500: cell count [10, 18]
0.303 and 0.0167 and -0.141: z-score [6, 14]
active: AC50 [2] 23.5 µM
8540 and 8000 and 9340: cell count [10, 17]
1.87 and 0.941 and 1.43: fold change [10, 16]
inactive: outcome [1] | outcome [9] | fold change [10, 15] 0.841 and 0.881 and 0.889 | z-score [6, 13] -0.358 and -0.43 and 0.294 | remaining NAD [11] 10 nM | z-score [8] -1.85 and -2.1

Nc1ncnc2c1ncn2[C@@H]1O[C@H](CO)[C@@H](O)[C@H]1O
10400: cell count [10, 17]
inactive: outcome [1] | outcome [2] | outcome [9] | fold change [10, 15] 0.803 | remaining NAD [11] 10 nM | luciferase signal [12] 112 AU
0.527: fold change [10, 16]
12900: cell count [10, 18]

COc1cc(OC)c(C(=O)CCCN2CCCC2)c(OC)c1
inactive: outcome [1] | outcome [2] | outcome [9] | fold change [10, 15] 0.858 and 0.948 and 0.902 | z-score [6, 13] -0.379 and 0.339 | remaining NAD [11] 10 nM | luciferase signal [12] 40 AU | z-score [8] 0.65
10400 and 11000 and 9300: cell count [10, 18]
8900 and 10500 and 8390: cell count [10, 17]
-0.346 and 0.199: z-score [6, 14]
1.32 and 1.94 and 0.958: fold change [10, 16]
